IL-1B inflam inh: blocks inflammasome-driven IL-1 beta release. THP-1 LPS/ATP IL-1B secretion, AlphaLISA, 16 h; active compounds read low. activity change, % at 57.5 µM. 4.7% of 360,000 active. AID 743279; in the data active = activity change below about -50%; inconclusive = mostly about -30% to -49%
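THP-1 cells pretreated 1 hr with compounds (up to 57.5 uM final), then stimulated with LPS (250 ng/mL final) plus ATP (1.25 mM final); secreted IL-1B measured by AlphaLISA after 16 hr, decreased signal indicating inhibition.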
Giardia kill: kills Giardia lamblia; Giardia lamblia trophozoite viability; activity change, % at 7.66 µM, hits read low; 0.15% of 340,000 active; AID 540267; in the data active = activity change below about -80%; inconclusive = between about -30% and that limit;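 also: parasites exposed to compound for two days anaerobically before the ATP read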
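Luminescence from cellular ATP indicates surviving trophozoites (100 cells/well) following 48 hrs anaerobic compound treatment at 37 deg C; signal develops 15-30 min at room temperature.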
TDP1 cell noCPT: qHTS for Inhibitors of human tyrosyl-DNA phosphodiesterase 1 (TDP1): qHTS in cells in absence of CPT; Potency, µM (doses to about 46.2 µM), without a hit: at the highest dose activity change, negative = growth inhibition, most hits filed as inhibitors; 15% of 420,000 active; AID 686978, 2013; DT40 Tdp1-/- hTDP1 cells, no CPT, ATP luminescence, 48 h; also: potency is read from the fitted curve at half-maximal effect; nearly all actives have a fitted effect of over 55% in size
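Growth of hTDP1-complemented DT40 Tdp1-knockout cells is measured by ATP luminescence after at least 48 hr compound exposure at 37 °C, with DMSO substituting for the 20 nM CPT used in the parallel screen.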
DT40 TDP1 CPT: growth inhibition of DT40 Tdp1-/-;hTDP1 cells with camptothecin (screen for TDP1 inhibitors); chicken DT40 Tdp1-/-;hTDP1 cells + 20 nM CPT, ATP luminescence, 48 h; Potency, µM (series often up to 46.2 µM), inactives show at the highest dose activity change, negative = growth inhibition, most hits filed as inhibitors; AID 686979; 12% of 420,000 active; also: potency is read from the fitted curve at half-maximal effect; nearly all actives have a fitted effect of over 55% in size
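Chicken DT40 Tdp1-/- cells complemented with human TDP1, 400 cells/well, exposed to compounds plus 20 nM camptothecin for at least 48 h at 37 C; viability read as ATP content by CellTiter-Glo luminescence.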
TDP1 inh: blocks human tyrosyl-DNA phosphodiesterase 1. AID 485290. recombinant TDP1, AlphaScreen DNA substrate cleavage. Potency, µM (top dose mostly 130 µM), for the others: at the highest dose activity change, negative = inhibition, hits mostly inhibitors. 0.28% of 350,000 active. Q9NUW8; also: potency is read from the fitted curve at half-maximal effect; nearly all actives have a fitted effect of over 40% in size
Target sequence (Q9NUW8 whole entry, looked up): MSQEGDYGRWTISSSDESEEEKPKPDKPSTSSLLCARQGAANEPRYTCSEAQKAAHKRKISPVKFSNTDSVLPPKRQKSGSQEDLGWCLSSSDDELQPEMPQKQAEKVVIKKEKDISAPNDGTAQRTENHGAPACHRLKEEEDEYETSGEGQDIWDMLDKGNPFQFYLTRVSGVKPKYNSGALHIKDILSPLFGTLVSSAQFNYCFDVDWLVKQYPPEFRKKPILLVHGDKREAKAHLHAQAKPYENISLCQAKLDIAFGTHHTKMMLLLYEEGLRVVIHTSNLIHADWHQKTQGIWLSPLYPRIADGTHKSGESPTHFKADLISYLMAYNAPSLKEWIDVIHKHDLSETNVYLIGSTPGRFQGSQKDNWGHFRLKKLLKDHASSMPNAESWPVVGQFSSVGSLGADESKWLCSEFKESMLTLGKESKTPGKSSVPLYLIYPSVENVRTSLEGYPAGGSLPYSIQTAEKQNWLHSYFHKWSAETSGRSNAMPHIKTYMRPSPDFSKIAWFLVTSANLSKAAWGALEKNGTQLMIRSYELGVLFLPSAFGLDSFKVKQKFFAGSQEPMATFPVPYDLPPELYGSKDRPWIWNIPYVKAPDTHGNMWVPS
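Here, a 5' biotin and 3' phosphotyrosine-FITC DNA oligonucleotide reports Tdp1 activity: intact substrate bridges AlphaScreen beads, while cleavage leaves a 3' phosphate and drops signal. All incubations at room temperature.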
ELG1 repair inh: inhibitors of ELG1-dependent DNA repair in HEK293T cells | Potency, µM (top dose mostly 46.1 µM), for inactives: top-dose activity change, negative = inhibition, most hits filed as inhibitors | 2.3% of 330,000 active | HEK293T ELG1-luciferase reporter, luminescence, 16 h; DNA damage induced by 5-fluorouridine; also: potency is read from the fitted curve at half-maximal effect; nearly all actives have a fitted effect of over 55% in size
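Cells (2,000 per well) received 5-fluorouridine plus test compound or DMSO and were incubated 16 hr at 37 °C, 5% CO2. Luciferase activity was read by luminescence 30 min after ONE-Glo addition; signal suppression marked inhibition of damage-induced ELG1 function.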
Numbers without * were called inactive; ? = inconclusive; nt = not tested or not shown; [ ] = remark or other dose. Rows were chosen to be rich in hits. Some 19% of all compounds tested hit in one or more screens of this group. Unless noted, calls follow the shape of the dose curve; as a rule, active = well fitted curve in the direction sought with a large enough effect; inconclusive = small, poorly fitted or top-dose-only effect, or another doubt; inactive = no such curve, though single readings can be large; an effect the other way counts as inactive or inconclusive. % is scaled to controls: 0 for no effect and ±100 for the full control effect.

SMILES | IL-1B inflam inh | Giardia kill | TDP1 cell noCPT | DT40 TDP1 CPT | TDP1 inh | ELG1 repair inh
Cc1oc(-c2ccccc2NC(=O)C2CCCO2)nc1CNC(=O)c1[nH]c2c(C)ccc(C)c2c1C (stereo not given) | nt | nt | ? | 5%[9.04 µM] | nt | nt
O=C(c1ccc(CNS(=O)(=O)c2cccc(Cl)c2)cc1)N1CCCCC1 | -16 | -1 | 15µM* | 16µM* | 1% | ?
Cc1ccc(Cl)cc1N1CCN(C(=O)C2CCCN(S(=O)(=O)c3cnc[nH]3)C2)CC1 (stereo not given) | -3 | -2 | 23µM* | 15µM* | 3% | -8%
COc1ccccc1-c1cc2c(c(OC)c1)OCCN(C(=O)Cn1nc(-c3ccccc3)c3ccccc3c1=O)C2 | nt | nt | -23% | 23%[9.04 µM] | nt | nt
CN(C(=O)COC(=O)c1ccccc1NCCO)C1CCS(=O)(=O)C1 (stereo not given) | 5 | 13 | -1% | -1% | -13% | ?
COCCC(=O)N1CCCC(CCC(=O)NCc2ccc(F)c(F)c2)C1 (stereo not given) | 0 | -14 | -5% | -19% | -1% | ?
CCCN1C(=O)/C(=C/c2ccccc2OCc2ccc(C(=O)O)cc2)NC1=S | 8 | -2 | -17% | 4% | 3% | 17%
COc1cccc2c1nc(C)c1cc(C)oc12 | -2 | -17 | ? | -24% | 7% | ?
O=C(CNCCc1ccccc1)N1CCc2ccccc2C1 | 6 | 8 | -21% | -3% | -8% | ?
COc1cc(NC(=O)c2ccc(C(=O)Nc3cc(OC)c(Cl)cc3OC)cc2)c(OC)cc1Cl | nt | nt | 1% | -3% | 1%[12.3 µM] | nt
COc1ccc(-c2noc(-c3ccc(N4CCCCC4C)c([N+](=O)[O-])c3)n2)cc1OC (stereo not given) | nt | nt | ? | ? | 6% | nt
CCCCCCN1C[C@H](n2cc(-c3ccc(F)cc3)nn2)[C@@H](O)C[C@@H]1c1ccc(OC)cc1 | -1 | nt | ? | ? | nt | nt
COCCN(Cc1ccc(C)c(Br)c1)S(=O)(=O)c1ccc2[nH]c(=O)ccc2c1 | nt | nt | ? | -18% | 0% | nt
COc1cccc(C(=O)NCC(c2cccs2)N2CCc3ccccc32)c1 (stereo not given) | ? | 5 | ? | 13µM* | 3% | ?
COc1cc(OC)cc(C(=O)N2CCN(C(=O)c3ccc(OC)c(OC)c3)CC2)c1 | 0 | -8 | -6% | 0% | 4%[56.1 µM] | 1%
COC(=O)c1ccc(Cn2c(SCc3ccc(F)cc3)nc3ccncc32)cc1 | nt | nt | ? | ? | -1% | nt
S=c1[nH]nc(-c2ccc(Br)o2)n1Cc1ccccc1 | -7 | -24 | 21µM* | ? | 5% | ?
Cn1c(=O)n(C)c2cc(NS(=O)(=O)c3ccc(Cl)cc3)c(NCc3ccccc3)cc21 | nt | nt | 13µM* | 10µM* | 8% | nt
CN(C)Cc1c(O)ccc2c(=O)c(-c3ccccc3Cl)c(C(F)(F)F)oc12 | 11 | -1 | 8% | -6% | 3% | 0%
O=c1c2ccccc2n(Cc2c(F)cccc2Cl)c(=O)n1CCc1ccccc1 | nt | nt | -23% | -17% | 2% | nt
CNC[C@@H]1OCc2ccccc2-c2c(n(C)c3ccccc23)C(=O)N([C@H](C)CO)C[C@@H]1C | -18 | nt | 18µM* | ? | nt | nt
CCn1c(=O)c(C(=O)NNS(=O)(=O)c2ccc(Br)cc2)c(O)c2ccccc21 | 0 | 9 | -14% | ? | 8% | -2%
COc1ccc(CSc2nc3ccncc3n2CC(=O)Nc2cc(C)cc(C)c2)cc1 | nt | nt | 16µM* | ? | 8% | nt
COc1ccc(NC(=O)CSc2nnc3ccc(-c4cccnc4)nn23)cc1 | 0 | 21 | -20% | -11% | nt | 1%
COc1ccc(CNC(=O)Cn2ncc3c([nH]c4ccccc43)c2=O)cc1 | nt | nt | ? | -4% | -6% | nt
SMILES | IL-1B inflam inh | Giardia kill | TDP1 cell noCPT | DT40 TDP1 CPT | TDP1 inh | ELG1 repair inh
Cc1cccc(NC(=O)CC2SC(=O)N(c3ccccc3)C2=O)c1 (stereo not given) | 8 | -17 | 5.2µM* | 4.6µM* | 5% | 16%
CCOC(=O)C1=C(N)N(c2ccccc2)C(=O)C1 | 18 | -7 | 16µM* | 7.3µM* | 5% | 0%
CC(C)(C)c1ccc(CC(=O)N2CCC2(C)C(=O)NCc2cccs2)cc1 (stereo not given) | 0 | nt | 10µM* | 12µM* | nt | nt
Cc1ccnc2nc(C(=O)OCC(=O)c3c[nH]c4ccccc34)nn12 | 7 | 10 | -11% | -4% | 3% | -6%
C#Cc1cccc(NC(=O)c2ccc(Cl)cc2Cl)c1 | -8 | -10 | 29µM* | -12% | nt | ?
COc1ccc(C2c3c(ncn(Cc4ccccc4)c3=N)Oc3ccc4ccccc4c32)cc1OC (stereo not given) | nt | nt | nt | nt | 10% | nt
Clc1cccc(-c2nc(-c3ccccn3)no2)c1 | 13 | ? | ? | -21% | 1% | ?
Cc1cccc(OCc2nnc(SCC(=O)c3c(N)n(C4CC4)c(=O)[nH]c3=O)o2)c1 | 25 | 3 | ? | 2% | -18% | 16%
CCCCN(CC)CCCNC(=O)c1ccc2c(c1)N(Cc1ccc(C)cc1)C(=O)c1ccccc1S2 | nt | nt | 5.2µM* | 5.8µM* | 3% | nt
COc1ccc(-c2nc(Cn3c(SCc4ccc(F)cc4)nc4cccnc43)c(C)o2)cc1 | nt | nt | 2.6µM* | 2.9µM* | -5% | nt
COc1cc(C[C@H]2C(=O)OC[C@@H]2Cc2ccc(OC)c(OC)c2)ccc1O | nt | nt | 1.7µM* | 2.4µM* | 12%[56.1 µM] | nt
CCc1ccc(OCC(=O)N(Cc2ccc(OC)cc2)C2CCS(=O)(=O)C2)cc1 (stereo not given) | nt | nt | -23% | ? | 12% | nt
Cc1ccccc1CNc1nc(N(C)C)nc2c1cnn2C | nt | nt | ? | -21% | 1% | nt
CC(C)n1c(N2CCN(CC(=O)NCc3cccs3)CC2)nc2ccccc21 | -9 | -10 | ? | ? | 12% | -6%
CCn1c(=O)n(CC)c2cc(N3CCCCC3)c(NC(=O)Nc3ccccc3C(F)(F)F)cc21 | nt | nt | 10µM* | 12µM* | 8% | nt
CCOC(=O)C1=C(Cc2ccc(Cl)cc2)C(=O)c2ccccc2C1=O | -89* | 7 | 4.6µM* | 4.6µM* | 5% | 18%
COc1ccc(NC(=O)Cn2cnc3ccc(S(=O)(=O)N4CCC(C)CC4)cc3c2=O)cc1OC | nt | nt | ? | 26µM* | 2% | nt
COC(=O)c1cc(=O)nc2sc(-c3cccs3)nn12 | 2 | 5 | -22% | 1% | 2% | 22%
Cc1nc(NCCN2CCOCC2)c2nnn(Cc3ccccc3Cl)c2n1 | -2 | 8 | -14% | -23% | -7% | ?
CCC(C)NCCCOc1c(C)cc(C)cc1Br (stereo not given) | -76* | -8 | 12µM* | ? | 0% | -9%

Screening data as filed in PubChem BioAssay.
